Inconclusive results are not listed. Where a call stands in place of a potency, no number is given. Calls of active or inactive are those of the source. Calls follow the shape of the dose curve; as a rule, active = well fitted inhibition curve with a large enough effect; inconclusive = small, poorly fitted or top-dose-only effect; inactive = flat fitted curve, though single readings scatter.
These compounds were tested against Calcium and integrin-binding protein 1 (Homo sapiens) (UniProt Q99828) (assay: Primary qHTS for Identification of Calcium Integrin Binding Protein 1 (CIB1) Competitor (AID 1508620; also: top concentration of the series differs between compounds)). Details: CIB1-GST / FITC-alphaIIb peptide fluorescence polarization; series mostly up to 114 µM.
Chain of Calcium and integrin-binding protein 1 (Homo sapiens) (Q99828 whole entry, looked up): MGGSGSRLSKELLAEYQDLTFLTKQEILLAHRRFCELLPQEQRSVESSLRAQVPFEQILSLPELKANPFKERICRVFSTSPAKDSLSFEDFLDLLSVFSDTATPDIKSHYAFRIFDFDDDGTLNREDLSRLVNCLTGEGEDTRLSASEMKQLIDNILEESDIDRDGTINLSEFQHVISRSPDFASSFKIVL
In short: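 Fluorescence polarization competition: GST-tagged CIB1 (1 uM final) preincubated with compound 15 min at room temperature, then FITC-labelled alphaIIb peptide (100 nM final) added. After 15 min at room temperature, polarization read at Ex 480/Em 540.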

**Q.** COc1cc(OC)cc(-c2csc(N3CCC(C(N)=O)CC3)n2)c1 was tested. Which Potency did it give?
**A.** The Potency was “inactive”.

**Q.** Cc1cc(C)nc(NC(=S)N2CCN(c3cccc4ccccc34)CC2)c1 was tested. Which Potency did it give?
**A.** The Potency was “inactive”.

**Q.** For FC(F)(F)c1ccc(-c2nc(NCc3ccc(-c4ccnc(C(F)(F)F)c4)cc3)c3ccccc3n2)cc1, which Potency is on record?
**A.** The Potency was “inactive”.

**Q.** C#CCOc1ccc(C(C)=O)cc1-c1nnc2n1N=C(c1ccc(OC)c(OC)c1)CS2 was tested. Which Potency did it give?
**A.** Its Potency is “inactive”.

**Q.** With CC(=O)Nc1cccc(S(=O)(=O)Nc2ccc(C)c(C)c2)c1 as the compound, how does the Potency read?
**A.** The Potency was “inactive”.

**Q.** O=S1(=O)N=C(Oc2ccc(C(F)(F)F)cc2)c2ccccc21 was tested. Which Potency did it give?
**A.** Its Potency is “inactive”.

**Q.** For O=Cc1nc(Nc2cc(F)cc(F)c2)nc(NC2CCCC2)n1, which Potency is on record?
**A.** Its Potency is “inactive”.

**Q.** O=c1c2ccc(F)cc2nc2sc(Nc3ccc4c(c3)CCC4)nn12 was tested. Which Potency did it give?
**A.** Its Potency is “inactive”.

**Q.** Which Potency does the source give for O=C(c1ccc2c(c1)ncn2-c1cccc(Cl)c1)N1CCCCC1 here?
**A.** The Potency was “inactive”.

**Q.** How did the Potency turn out when O=C(O)c1ccc(O)c2ncc(N3CCCN(CCCc4ccncc4)CC3)cc12 was run?
**A.** Its Potency is “inactive”.

**Q.** How did the Potency turn out when CC(=O)Nc1ccc(NC(=O)c2cnn3c(C)cc(C)nc23)cc1 was run?
**A.** Its Potency is “inactive”.

**Q.** Which Potency does the source give for COc1ccc(C2=Nn3c(nnc3-c3cccc(OC)c3OC)SC2)cc1OC here?
**A.** The Potency was “inactive”.

**Q.** Which Potency does the source give for CCOC(=O)c1nc(NCc2ccccc2)sc1C here?
**A.** Its Potency is “inactive”.

**Q.** How did the Potency turn out when CSc1ccc(CNc2ncnc3ccc(-c4c(C)noc4C)cc23)cc1 was run?
**A.** Its Potency is “inactive”.

**Q.** How did the Potency turn out when O=S(=O)(Nc1nccs1)c1ccc(NCc2cccc(Cl)c2Cl)cc1 was run?
**A.** Its Potency is “inactive”.

**Q.** With Cc1ccc(CN(C)c2ncnc3ccc(-c4ccc(CO)o4)cc23)o1 as the compound, how does the Potency read?
**A.** Its Potency is “inactive”.

**Q.** With Cc1noc(C)c1-c1ccc2ncnc(NCc3ccc(Br)cc3)c2c1 as the compound, how does the Potency read?
**A.** The Potency was “inactive”.

**Q.** With Cc1csc(CNc2ncnc3ccc(-c4ccc5c(c4)OCO5)cc23)n1 as the compound, how does the Potency read?
**A.** Its Potency is “inactive”.

**Q.** How did the Potency turn out when O=S(=O)(NC1CCCC(NS(=O)(=O)c2c(F)cccc2F)C1)c1ccc2c(c1)OCCO2 (stereo not drawn) was run?
**A.** The Potency was “inactive”.

**Q.** N#Cc1ccc(Nc2nn3c(=O)c4ccccc4nc3s2)cc1 was tested. Which Potency did it give?
**A.** The Potency was “inactive”.

**Q.** COc1ccc(NC(=O)CSc2nnc(-c3cccc(S(=O)(=O)N4CCCC4)c3)n2-c2ccccc2)cc1 was tested. Which Potency did it give?
**A.** The Potency was “inactive”.

**Q.** With CCOc1ccc(CCNC(=O)c2cc3sccc3n2Cc2cccc(C)c2)cc1OCC as the compound, how does the Potency read?
**A.** The Potency was “inactive”.

**Q.** NC(=O)C1CCN(c2nc(-c3ccc4ccccc4c3)cs2)CC1 was tested. Which Potency did it give?
**A.** The Potency was “inactive”.

— PubChem BioAssay (NCATS)
